Assay outcomes as filed in PubChem.
Sampled rows, rich in hits. Any-hit rate of the full collection: about 1.3%.
rTrxR1 inhibitor: qHTS Assay for Inhibitors of Mammalian Selenoprotein Thioredoxin Reductase 1 (TrxR1): qHTS | Thioredoxin reductase 1, cytoplasmic (Rattus norvegicus), O89049 | hit rate 1% among 390,000 | Potency, µM (doses to about 114 µM), inactives show at the highest dose activity change, negative = inhibition, usual class: inhibitors | recombinant rTrxR1, NADPH fluorescence consumption, selenite substrate; note: potency is the fitted concentration of half-maximal effect; nearly all actives have a fitted effect of over 65% in size
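Rat TrxR1 (90 nM in the dispensed reagent) was pre-reduced with 400 uM NADPH for 5 min at room temperature, then incubated with compound for 15 min. After 400 uM selenite was added, NADPH fluorescence (Ex 340/Em 450 nm) was followed for 8 min.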
Giardia killer: Small Molecules that selectively kill Giardia lamblia: qHTS. hit rate 0.15% among 340,000. activity change, % at 7.66 µM, hits read low. Giardia lamblia trophozoite viability; in the data active = activity change below about -80%; inconclusive = between about -30% and that limit;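 note: parasites exposed to compound for two days anaerobically before the ATP read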
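Anaerobic 48 hrs incubation at 37 deg C of 100 trophozoites/well with test compounds; ATPLite 1-Step luminescence, 15-30 min RT, reports cellular ATP as viability.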
GALK inh: qHTS Assay for Inhibitors of Human Galactokinase (GALK). Purified GALK, Kinase-Glo residual ATP luminescence. hit rate 0.007% among 270,000. AID 1868, 2009. Potency, µM (titrated, usually from 57.5 µM), for the others: top-dose activity change, negative = inhibition, usual class: inhibitors; note: potency is the fitted concentration of half-maximal effect
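Kinase-Glo Plus luminescence measured ATP left after a 1 h room-temperature reaction. The reaction used 5 nM GALK, 100 uM galactose and 35 uM ATP at pH 8.0 (20 mM HEPES, 5 mM MgCl2, 60 mM NaCl, 1 mM DTT, 0.01% BSA).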
KAT2A inh: qHTS Assay for Inhibitors of GCN5L2; GCN5L2 HAT assay, ThioGlo1 CoA-SH fluorescence; AID 504327, 2011; Potency, µM (highest dose often 58.9 µM), for the others: top-dose activity change, negative = inhibition, most hits filed as inhibitors; Histone acetyltransferase KAT2A (Homo sapiens), Q92830; hit rate 0.21% among 390,000; note: potency is the fitted concentration of half-maximal effect
Target sequence (Q92830 whole entry, looked up): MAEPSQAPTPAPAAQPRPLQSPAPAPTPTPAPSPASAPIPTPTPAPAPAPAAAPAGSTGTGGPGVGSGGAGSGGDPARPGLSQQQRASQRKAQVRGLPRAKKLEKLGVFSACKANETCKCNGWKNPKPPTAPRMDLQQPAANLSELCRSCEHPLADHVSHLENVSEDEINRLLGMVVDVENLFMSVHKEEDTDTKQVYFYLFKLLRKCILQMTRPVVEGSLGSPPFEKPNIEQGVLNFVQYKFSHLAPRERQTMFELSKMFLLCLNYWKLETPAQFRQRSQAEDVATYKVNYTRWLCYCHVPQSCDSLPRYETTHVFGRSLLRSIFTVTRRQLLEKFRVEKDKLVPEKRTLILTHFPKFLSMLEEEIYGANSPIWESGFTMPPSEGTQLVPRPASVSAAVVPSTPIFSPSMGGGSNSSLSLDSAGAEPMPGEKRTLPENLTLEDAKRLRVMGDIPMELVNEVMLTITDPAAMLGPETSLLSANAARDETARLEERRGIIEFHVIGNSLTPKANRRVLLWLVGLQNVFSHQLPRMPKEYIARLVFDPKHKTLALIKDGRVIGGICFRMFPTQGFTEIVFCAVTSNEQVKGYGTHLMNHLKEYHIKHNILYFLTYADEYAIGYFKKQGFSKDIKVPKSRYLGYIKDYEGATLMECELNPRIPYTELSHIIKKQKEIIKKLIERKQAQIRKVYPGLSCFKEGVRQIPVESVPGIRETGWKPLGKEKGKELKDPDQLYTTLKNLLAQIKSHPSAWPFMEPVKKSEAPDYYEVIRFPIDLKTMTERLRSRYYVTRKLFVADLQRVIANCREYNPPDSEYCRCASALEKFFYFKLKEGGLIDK
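qHTS, 1536-well. 20nM enzyme, pH 7.5 HEPES/EDTA/Tween-20 buffer; 15 min compound preinc., RT. Start: 75uM H3(1-25), 70uM AcCoA, 50uM ThioGlo1. Read Ex340/Em540 at t=0 (autofluorescence flag) and t=20 min.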
TrxR1 substrate: qHTS Assay for Substrates of Mammalian Selenoprotein Thioredoxin Reductase 1 (TrxR1): qHTS | Thioredoxin reductase 1, cytoplasmic (Rattus norvegicus), O89049 | purified TrxR1 substrate turnover, NADPH consumption readout | Potency, µM (series often up to 114 µM), without a hit: at the highest dose activity change, negative = substrate turnover | hit rate 0.01% among 390,000 | AID 588456, 2011; note: potency is the fitted concentration of half-maximal effect; nearly all actives have a fitted effect of over 50% in size
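Rat TrxR1, dispensed at 90 nM, was prereduced with 400 uM NADPH (final) for 5 min at ~22 deg C, then incubated with compound 15 min before 400 uM selenite. A first-read NADPH fluorescence drop versus no-compound background flagged substrates.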
Pin1 inh: qHTS Assay to Find Inhibitors of Pin1. Pin1 FP peptide displacement, HiFluor488, 10 min. Potency, µM (titrated, usually from 115 µM), for inactives: at the highest dose activity, negative = inhibition, usual class: inhibitors. hit rate 0.009% among 390,000; active = well fitted inhibition curve with a large enough effect in the polarisation, with a control signal flat, not every such curve was filed as active; inconclusive = small, poorly fitted or top-dose-only effect, or effect the other way, or a change in a side signal; inactive = no such curve, though single readings can be large or run the other way; the % refers to the polarisation; note: potency is the fitted concentration of half-maximal effect
* hit, by the source's call; ? = inconclusive; / = no result shown; [ ] = another dose, or the depositor's remark. Unless noted, calls come from the whole dose curve; as a rule, active = well fitted curve in the direction sought with a large enough effect; inconclusive = small, poorly fitted or top-dose-only effect, or another doubt; inactive = no such curve, though single readings can be large; an effect the other way counts as inactive or inconclusive. % is set by controls: 0 for no effect and ±100 for the full control effect.

SMILES | rTrxR1 inhibitor | Giardia killer | GALK inh | KAT2A inh | TrxR1 substrate | Pin1 inh
CCOC(=O)c1c(NC(=O)c2ccc(S(=O)(=O)N3CCC(C)CC3)cc2)sc2c1CCN(CC)C2 | 2%[57.1 µM] | / | / | -8% | -5%[57.1 µM] | ?
CC(=O)Nc1ccc(C(=O)/C=C/c2ccco2)cc1 | 45µM* | -9 | -3% | 5% | -11% | 41%
CCn1c(SCC(=O)NCc2ccco2)nnc1C1CCCC1 | ? | 6 | -1% | -22% | -10% | -9%
CCOC(=O)CNC(=O)CSc1nnc(NC(=O)c2ccc(C)cc2)s1 | 10%[57.1 µM] | -87* | -2% | -3% | 6%[57.1 µM] | 7%
Cc1ccc2cc(C3C(C#N)=C(N)Oc4c3ccc3cccnc43)c(=O)[nH]c2c1 (stereo not given) | 13µM* | 18 | 2% | 45% | 0%[57.1 µM] | ?
COc1ccc2c(c1)Oc1ncn(CCN3CCOCC3)c(=N)c1C2c1ccc(OC)c(OC)c1 (stereo not given) | / | / | / | / | / | -5%
CN(C)CCCN(C(=O)CCOc1ccccc1)c1nc2ccc(F)cc2s1 | 0.63µM* | -29 | 0% | -6% | -3% | 0%
CC(C)(C)C1CCc2nc(NC(=O)c3cccc(Cl)c3)sc2C1 (stereo not given) | 10% | / | / | -2% | -2% | 58%
CC(C)CCSc1cc(NCCO)c([N+](=O)[O-])c2nonc12 | 3.5µM* | 1 | 8% | -20% | 5%[57.1 µM] | -10%
CCCC(=O)C1=C(c2ccccc2)C(C#N)(C#N)C(C#N)=C1N | 13µM* | -6 | 0% | -8% | -10% | ?
CN(C(=O)/C=C/c1ccco1)c1ccccc1C(=O)O | 28µM* | 48 | 7% | 1% | -2% | -18%
NS(=O)(=O)c1ccc(NC(=S)Nc2cc(Cl)c(Cl)cc2Cl)cc1 | 35µM* | -23 | 0% | -5% | -3% | 0%
Cc1ccc(/C=C/C(=O)OCC(=O)NC(C)c2ccccc2)o1 (stereo not given) | 50µM* | 4 | / | -9% | -8% | 1%
Cc1ccc(-c2cc(NC(=O)CCl)n(-c3ccccc3)n2)cc1 | 35µM* | -10 | 0% | -3% | 2% | -5%
Cc1ccc2nc(N(CCN3CCOCC3)C(=O)CCS(=O)(=O)c3ccccc3)sc2c1 | -28% | -6 | / | -7% | 1% | 6%
Fc1ccccc1-c1ccc(-c2nc3ccc(Cl)cn3c2Nc2ccc(Cl)cc2)o1 | 25µM* | -15 | / | / | 3% | 44%
Cc1cc(C)cc(-n2c(SCC(=O)N3CCCCCC3)nc3c([nH]c4ccccc43)c2=O)c1 | 20%[57.1 µM] | / | / | 12% | 3%[57.1 µM] | -2%
Cc1cc(C)c(C)c(S(=O)(=O)N2CCN(S(=O)(=O)c3ccc4c(c3)OCCO4)CC2)c1C | / | / | / | / | / | 1%
O=C(c1cc2cc(Cl)ccc2[nH]1)N1CCN(C(=O)c2ccco2)CC1 | 50µM* | -12 | 0% | -1% | 5% | 0%
O=C(c1ccccc1)C(CCC(CN1CCOCC1)C(=O)c1ccccc1)CN1CCOCC1 (stereo not given) | ? | 4 | -2% | -1% | -3% | 1%
O=C(OCC#CCSc1nnc(-c2cccc3ccccc23)o1)C1CCCC1 | / | / | / | / | / | 2%
O=C(NCc1ccc(F)cc1)C1CCCN(C(=O)Nc2ccc(F)cc2)C1 (stereo not given) | 2% | 23 | 11% | -7% | -1% | -1%
